Assay outcomes as filed in PubChem BioAssay.
Mcl1 Bid PPI – Mcl-1/Bid binding inhibitors, primary screen, biochemical, TR-FRET, 1536-well | Induced myeloid leukemia cell differentiation protein Mcl-1 (Homo sapiens), Q07820 | TR-FRET Mcl-1/Bid-Dy647 peptide binding | inhibition, % at 21.7 µM | hit rate 0.97% among 220,000;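 active = compounds that cut the binding signal by more than half at the single screening dose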;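 note: His-tagged Mcl-1 with europium anti-His antibody binding Bid BH3 peptide; 0% = Mcl-1 plus peptide wells and 100% = peptide-only wells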
Arbovirus inh – antivirals against arbovirus infection, primary screen, cell-based, full library, 10K replicate subset; arbovirus infection cell-based antiviral screen; inhibition, % at 10 µM; hit rate 0.37% among 200,000; AID 1251, 2008; in the data active = inhibition above about 30%
Mcl1-Noxa inh – Mcl-1/Noxa binding inhibitors, primary screen, biochemical, TR-FRET, 1536-well. TR-FRET Mcl-1/Noxa peptide binding, 2 h. inhibition, % at 21.7 µM. hit rate 1.5% among 220,000. AID 1022, 2008;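 active = compounds that cut the protein-peptide binding signal by more than 50% relative to plate controls in a single-dose test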;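 note: His-tagged Mcl-1 with rhodamine Noxa BH3 peptide and terbium anti-His antibody; 0% = Mcl-1 plus Noxa peptide wells and 100% = peptide-only wells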
14-3-3 Bad PPI – inhibitors of 14-3-3 zeta/Bad binding, primary screen, biochemical, TR-FRET, bovine 14-3-3 zeta; hit rate 0.71% among 220,000; TR-FRET 14-3-3zeta/Dy647-pBad peptide displacement, 1 h; AID 781, 2007; inhibition, % at 21.7 µM;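 active = inhibition above about 70%, limit read from the data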;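 note: 0% = full 14-3-3 plus peptide FRET controls and 100% = background without 14-3-3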
Target sequence (P63103 whole entry, looked up): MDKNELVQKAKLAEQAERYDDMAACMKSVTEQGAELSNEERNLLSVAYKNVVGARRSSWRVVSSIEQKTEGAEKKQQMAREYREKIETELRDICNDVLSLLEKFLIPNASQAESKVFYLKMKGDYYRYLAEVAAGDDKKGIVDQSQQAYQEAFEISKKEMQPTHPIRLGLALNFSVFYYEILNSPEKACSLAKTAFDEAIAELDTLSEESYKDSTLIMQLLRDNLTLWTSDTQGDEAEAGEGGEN
Mcl-1 Bim block – inhibitors of Bim peptide binding to Mcl-1, primary screen, biochemical, bead-based flow cytometry, multiplex; Induced myeloid leukemia cell differentiation protein Mcl-1 (Homo sapiens), Q07820; Bim peptide-Mcl-1 binding; inhibition, % at 10 µM; hit rate 0.1% among 190,000; AID 1009, 2008; in the data active = inhibition above about 40%;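 note: 0% = no compound tracer wells and 100% = peptide blocker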
An asterisk follows results filed as active; . = not tested or not shown; [ ] = dose if it differs, or a comment. Compounds with a hit are over-represented: about 3% of the library has one in this group of screens.

SMILES | Mcl1 Bid PPI | Arbovirus inh | Mcl1-Noxa inh | 14-3-3 Bad PPI | Mcl-1 Bim block
CC1(C)C(=O)Nc2ccccc2N1C(=O)COc1cccnc1[N+](=O)[O-] | -49 | -8 | 7 | 14 | 0
O=C(CSc1nc2ccccc2c2nc3ccccc3n12)NCc1ccco1 | 86* | -2 | -69 | 46 | 0
CCOC(=O)N1CCC(n2c(SCC(=O)c3ccccc3)nc3ccsc3c2=O)CC1 | 65* | -2 | -203 | 15 | 0
CC(=O)c1cccc2c(O)c(C3=Nc4ccccc4C3=O)[nH]c12 | -39 | -13 | 62* | -14 | 2
COc1ccc(C(c2nnnn2C2CCCC2)N2CCc3ccccc3C2)cc1OC (centres undefined) | -27 | -5 | 29 | 67 | 1
COc1ccccc1/C=c1\sc2nc(-c3ccccc3OC)nn2c1=O | -4 | 6 | -2 | 1 | -1
CC(C)Sc1nc(N)c2c3c(sc2n1)CN(C)CC3 | -14 | -3 | 58* | 8 | -2
O=C(Cc1cccs1)N1CCN(S(=O)(=O)c2ccccc2)CC1 | 97* | 1 | 14 | -7 | -2
Cc1nnc(SCC(=O)c2cc(C)n(-c3ccc4c(c3)OCO4)c2C)s1 | -33 | 3 | -3 | 5 | -2
Cc1nn2c(NCCN(C)C)c3c(nc2c1-c1ccccc1)CCCC3 | -12 | . | 19 | -2 | .
CCn1c(C)nc2cc(C(=O)N/N=C/c3ccc(O)c(O)c3O)ccc21 | 42 | -5 | 95* | 36 | 11
O=C(NC(=O)c1ccc(Cl)cc1)Nc1ccc(-c2cnco2)cc1 | 6 | . | -139 | 78* | .
CN(C)S(=O)(=O)N1CCN(C(=O)N(c2ccccc2)c2ccccc2)CC1 | -13 | -2 | -14 | -5 | 0
O=C(CN1CCN(Cc2ccc(Cl)cc2)CC1)N/N=C/c1ccccc1F | -9 | . | 4 | 3 | .
CN1c2ccsc2C(O)=C(C(=S)Nc2ccc(F)c(Cl)c2)S1(=O)=O | 54* | 22 | 34 | 10 | -6
Cc1ccc2c(n1)sc1c(-c3ccc(Br)cc3)c(C#N)c(N)nc12 | 46 | 9 | -11 | 61 | 2
S=C(NCc1ccccc1)N1CCn2cccc2C1c1cccnc1 (centres undefined) | -24 | 34* | 3 | -5 | 0
CCN(CC)c1ccc(C(=O)OCC(=O)NC(C)(C)C)cc1 | -110 | . | 1 | -5 | .
CC(C)COc1ccc(C(=O)N2C(=O)c3ccc(N)cc3C2=O)cc1 | -1 | . | -16 | 0 | .
O=C(CSc1ccccn1)N/N=C/c1ccccc1[N+](=O)[O-] | 11 | -7 | 11 | 84*[fluorescence artefact?] | -2
COc1ccc(C2c3c(oc4ccc(Cl)cc4c3=O)C(=O)N2CCN2CCOCC2)cc1 (centres undefined) | 2 | . | 20 | -1 | .
N#Cc1c(NC(=O)CSc2nnc(-c3ccccc3)o2)sc2c1CCCC2 | 19 | 32* | -6 | 15 | 0
COc1ccc(-c2cn(-c3ccc(Cl)cc3)c3[n+]2CCCCC3)cc1 | -22 | . | -33 | -1 | .
COc1cccc(/C=N/Nc2snc(SC)c2C#N)c1O | 35 | 15 | 72* | 13 | -1
CCOC(=O)N1CCC(Nc2c(NCCN3CCN(c4ccccc4F)CC3)c(=O)c2=O)CC1 | -29 | 2 | 4 | 6 | -1
Nc1ccc(Nc2nc(-c3ccncc3)cs2)cc1 | -92 | -14 | 42 | -14 | 5
CC(=O)NC(c1cccs1)c1cc([N+](=O)[O-])c2cccnc2c1O (centres undefined) | 25 | -19 | 55* | 8 | 0
CN1CCN/C1=C(/C(Cl)=C(Cl)Cl)[N+](=O)[O-] | 3 | -4 | 14 | -13 | 2
Cc1nc(-c2ccc(S(=O)(=O)Oc3ccccc3Cl)s2)cs1 | -8 | . | 3 | -10 | .
